Source: PubChem BioAssay AID1159580 (chemical genetic matrix, 2015)
Out of some 5,500 compounds screened, about 2,000 (36%) were called active. Roughly 18% stayed inconclusive and do not appear here. Rule as the data show it: active = normalized growth mostly below about 0.91 (no sharp cut-off); inconclusive = no clear call, values can overlap the other calls; inactive = mostly above about 0.92. The list shows a part of the results.

Test: chemical genetic growth profiling, strain panel (AID 1159580);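 also: tested at 20 µM; growth read once vehicle control cultures reached saturation at 30 °C; 1 = growth at the plate median or of vehicle wells; lower values mean less growth of the strain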
Settings: growth OD

Measured: normalized growth

O=c1c(O)cc([C@H]2Oc3cc(O)cc(O)c3C[C@H]2O)cc2c([C@H]3Oc4cc(O)cc(O)c4C[C@H]3O)cc(O)c(O)c12
inactive: S. cerevisiae deletion strains, locus YJR066W, strain TOR1, active compounds read low 0.921 | S. cerevisiae deletion strains, locus YKL009W, strain mrt4, active compounds read low 1.09 | S. cerevisiae deletion strains, locus YKL068W, active compounds read low 1.01 | S. cerevisiae deletion strains, locus YKL160W, strain elf1, active compounds read low 1.01 | S. cerevisiae deletion strains, locus YKL190W, strain CNB1, active compounds read low 1.02 | S. cerevisiae deletion strains, locus YKR001C, strain vps1, active compounds read low 1.02 | S. cerevisiae deletion strains, locus YKR026C, strain gcn3, active compounds read low 0.987 | S. cerevisiae deletion strains, locus YKR091W, strain srl3, active compounds read low 1.03 | S. cerevisiae deletion strains, locus YLL001W, strain dnm1, active compounds read low 1.03 | S. cerevisiae deletion strains, locus YLL026W, active compounds read low 1.04 | S. cerevisiae deletion strains, locus YLL041C, strain sdh2, active compounds read low 1.03 | S. cerevisiae deletion strains, locus YLR027C, strain aat2, active compounds read low 1.02 | S. cerevisiae deletion strains, locus YLR039C, strain RIC1, active compounds read low 1.15 | S. cerevisiae deletion strains, locus YLR058C, strain SHM2, active compounds read low 1 | S. cerevisiae deletion strains, locus YLR102C, strain apc9, active compounds read low 1.02 | S. cerevisiae deletion strains, locus YLR113W, strain HOG1, active compounds read low 1.03 | S. cerevisiae deletion strains, locus YLR221C, strain rsa3, active compounds read low 1.03 | S. cerevisiae deletion strains, locus YLR258W, strain gsy2, active compounds read low 1.02 | S. cerevisiae deletion strains, locus YLR262C, strain YPT6 (second series), active compounds read low 1.06 | S. cerevisiae deletion strains, locus YLR262C, strain YPT6, active compounds read low 1.19 | S. cerevisiae deletion strains, locus YLR268W, strain sec22, active compounds read low 1.03 | S. cerevisiae deletion strains, locus YLR320W, strain mms22, active compounds read low 1.07 | S. cerevisiae deletion strains, locus YLR342W, strain FKS1 (second series), active compounds read low 1.01 | S. cerevisiae deletion strains, locus YLR342W, strain FKS1, active compounds read low 1.01 | S. cerevisiae deletion strains, locus YLR357W, strain rsc2, active compounds read low 0.989 | S. cerevisiae deletion strains, locus YLR370C, strain arc18, active compounds read low 1.01 | S. cerevisiae deletion strains, locus YLR371W, strain rom2, active compounds read low 0.977 | S. cerevisiae deletion strains, locus YLR384C, strain iki3, active compounds read low 1.03 | S. cerevisiae deletion strains, locus YLR418C, strain cdc73, active compounds read low 1.03 | S. cerevisiae deletion strains, locus YML016C, strain PPZ1, active compounds read low 1 | S. cerevisiae deletion strains, locus YML032C, strain rad52, active compounds read low 1.02 | S. cerevisiae deletion strains, locus YML120C, strain ndi1, active compounds read low 1.03 | S. cerevisiae deletion strains, locus YML124C, strain tub3, active compounds read low 1.02 | S. cerevisiae deletion strains, locus YMR058W, strain fet3, active compounds read low 0.955 | S. cerevisiae deletion strains, locus YMR078C, strain ctf18, active compounds read low 1.02 | S. cerevisiae deletion strains, locus YMR125W, strain sto1, active compounds read low 1.03 | S. cerevisiae deletion strains, locus YMR129W, active compounds read low 1.04 | S. cerevisiae deletion strains, locus YMR205C, strain PFK2, active compounds read low 1.09 | S. cerevisiae deletion strains, locus YMR223W, strain ubp8, active compounds read low 1 | S. cerevisiae deletion strains, locus YMR231W, strain pep5, active compounds read low 1.02 | S. cerevisiae deletion strains, locus YMR263W, strain SAP30, active compounds read low 1.03 | S. cerevisiae deletion strains, locus YMR307W, strain GAS1, active compounds read low 0.915 | S. cerevisiae deletion strains, locus YNL067W, strain RPL9B, active compounds read low 1.02 | S. cerevisiae deletion strains, locus YNL071W, strain lat1, active compounds read low 1.05 | S. cerevisiae deletion strains, locus YNL183C, strain NPR1, active compounds read low 0.95 | S. cerevisiae deletion strains, locus YNL209W, strain ssb2, active compounds read low 0.996 | S. cerevisiae deletion strains, locus YNL233W, strain BNI4, active compounds read low 1.04 | S. cerevisiae deletion strains, locus YNL248C, strain rpa49, active compounds read low 0.999 | S. cerevisiae deletion strains, locus YNL250W, strain rad50, active compounds read low 1.05 | S. cerevisiae deletion strains, locus YNL271C, strain bni1, active compounds read low 1 | S. cerevisiae deletion strains, locus YNL298W, strain CLA4, active compounds read low 1.02 | S. cerevisiae deletion strains, locus YNL307C, strain MCK1, active compounds read low 1.02 | S. cerevisiae deletion strains, locus YNL322C, strain KRE1 (second series), active compounds read low 1.07 | S. cerevisiae deletion strains, locus YNL322C, strain KRE1, active compounds read low 1.01 | S. cerevisiae deletion strains, locus YNR049C, strain mso1, active compounds read low 1.04 | S. cerevisiae deletion strains, locus YNR052C, strain pop2, active compounds read low 0.963 | S. cerevisiae deletion strains, locus YOL006C, strain TOP1, active compounds read low 1.03 | S. cerevisiae deletion strains, locus YOL012C, strain htz1 1.21 | S. cerevisiae deletion strains, locus YOL147C, strain pex11, active compounds read low 1.01 | S. cerevisiae deletion strains, locus YOR001W, strain rrp6, active compounds read low 1.03 | S. cerevisiae deletion strains, locus YOR061W, strain CKA2, active compounds read low 1.02 | S. cerevisiae deletion strains, locus YOR069W, strain VPS5, active compounds read low 1 | S. cerevisiae deletion strains, locus YOR070C, strain gyp1, active compounds read low 1.01 | S. cerevisiae deletion strains, locus YOR080W, strain dia2, active compounds read low 1.06 | S. cerevisiae deletion strains, locus YOR083W, strain WHI5, active compounds read low 1.01 | S. cerevisiae deletion strains, locus YOR106W, strain vam3, active compounds read low 1.04 | S. cerevisiae deletion strains, locus YOR136W, strain idh2, active compounds read low 1.02 | S. cerevisiae deletion strains, locus YOR144C, strain elg1, active compounds read low 1.02 | S. cerevisiae deletion strains, locus YOR184W, strain ser1, active compounds read low 1.06 | S. cerevisiae deletion strains, locus YOR231W, strain MKK1, active compounds read low 1.01 | S. cerevisiae deletion strains, locus YOR265W, strain rbl2, active compounds read low 1.03 | S. cerevisiae deletion strains, locus YOR270C, strain vph1, active compounds read low 1.14 | S. cerevisiae deletion strains, locus YOR290C, strain snf2, active compounds read low 1.01 | S. cerevisiae deletion strains, locus YOR316C, strain cot1, active compounds read low 1.01 | S. cerevisiae deletion strains, locus YPL051W, strain arl3, active compounds read low 1.02 | S. cerevisiae deletion strains, locus YPL078C, strain atp4, active compounds read low 1.01 | S. cerevisiae deletion strains, locus YPL106C, strain sse1, active compounds read low 1 | S. cerevisiae deletion strains, locus YPL240C, strain hsp82, active compounds read low 1.04 | S. cerevisiae deletion strains, locus YPL256C, strain CLN2, active compounds read low 0.992 | S. cerevisiae deletion strains, locus YPR119W, strain clb2, active compounds read low 1.03 | S. cerevisiae deletion strains, locus YPR141C, strain kar3, active compounds read low 0.993 | S. cerevisiae deletion strains, locus YPR163C, strain tif3, active compounds read low 1.01 | S. cerevisiae deletion strains, locus YPR167C, strain met16, active compounds read low 1.02 | S. cerevisiae deletion strains, strain wtn01, active compounds read low 1.03 | S. cerevisiae strains, strain wild type, active compounds read low 0.998
